An excerpt weighted towards active compounds, which were near 3.3% of everything screened.
DRD3 agonist: D3 dopamine receptor (human) agonism | D3R DiscoveRx beta-arrestin cells, luminescence, 90 min | max activation, % | hit rate 0.58% among 410,000 | AID 652048; in the data active = max activation above about 30%; note: 0% is about no effect
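Agonist-mode cell screen: cells plated at 1500/well and incubated overnight at 37 °C, then exposed to library compounds for 90 min at 37 °C. Detection reagent was added for 30–60 min at room temperature, and luminescence was read.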
PI4K2A block: inhibitors of human PI4K2A. Q9BTU6. purified PI4K2A, ADP-Glo luminescence, 1 h; hits give low values. activity change, negative = inhibition, % at 76.9 µM. hit rate 0.13% among 420,000. AID 1346378; in the data active = activity change below about -50%; inconclusive = mostly about -30% to -49%;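 note: -100% = wells without enzyme as full effect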
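PI4K2A activity was measured by ADP-Glo luminescence: enzyme (4 ug/mL stock) and phosphatidylinositol (1.2 mM stock) in Tris pH 7.5/MgCl2/EGTA/Triton X-100 buffer were reacted with ATP (300 microM stock) for one hour at ambient temperature.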
LDHA inh: blocks human lactate dehydrogenase A. purified LDHA, NADH/diaphorase-resazurin fluorescence; hits give low values. activity change, % (values are at about 110 or 230 µM). hit rate 0.15% among 480,000; in the data active = activity change below about -30%; inconclusive = mostly about -25% to -30%;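 note: plate controls were DMSO wells for no effect and wells without enzyme for full effect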
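Remaining NADH was detected by diaphorase (0.133 mg/mL) converting 37 µM resazurin to fluorescent resorufin, read at 0 and 20 minutes. The preceding 5-minute room-temperature reaction used 2 nM LDHA, 0.2 mM sodium pyruvate and 0.06 mM NADH at pH 7.4.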
PI5P4K alpha inh: blocks human PI5P4K alpha kinase activity; hit rate 1.2% among 330,000; max response, %; PI5P4Kalpha enzyme, ADP-Glo luminescence, 60 min; hits give low values; active = max response of -50% or lower; inconclusive = between -30% and -50%; inactive = -30% or higher; note: value at the top dose of about 77 µM; % is set by controls: 0 for no effect and ±100 for the full control effect
Target sequence (P48426 whole entry, looked up): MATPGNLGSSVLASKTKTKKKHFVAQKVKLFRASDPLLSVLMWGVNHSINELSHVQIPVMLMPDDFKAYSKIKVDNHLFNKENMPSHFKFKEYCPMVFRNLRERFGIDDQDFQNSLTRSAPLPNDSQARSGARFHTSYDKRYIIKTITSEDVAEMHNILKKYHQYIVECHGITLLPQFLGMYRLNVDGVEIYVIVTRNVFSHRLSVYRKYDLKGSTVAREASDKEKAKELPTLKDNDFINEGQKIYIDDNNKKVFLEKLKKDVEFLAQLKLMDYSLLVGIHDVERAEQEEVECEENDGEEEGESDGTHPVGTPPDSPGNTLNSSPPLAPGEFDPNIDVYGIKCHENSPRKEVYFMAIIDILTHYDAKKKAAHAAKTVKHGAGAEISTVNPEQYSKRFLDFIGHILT
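Luminescence from ADP-Glo served as readout of PI5P4Kalpha activity in a qHTS format. Reaction: enzyme, substrate, compound, ATP at 5 microM final, 60 min at RT.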
DRD3 antagonist: D3 dopamine receptor (human) antagonism | D3R cells, DiscoveRx beta-arrestin luminescence, antagonist mode; hits give low values | max response, negative = inhibition, % | hit rate 2.5% among 360,000; in the data active = max response below about -50%; inconclusive = no clear call, values can overlap the other calls; note: % is set by controls: 0 for no effect and ±100 for the full control effect
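Cells expressing the human receptor were seeded at 1500 cells/well, incubated overnight at 37 degrees C in 5% CO2, then exposed to library compounds with dopamine controls for 90 minutes at 37 degrees C before luminescent detection.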
Starred values were filed as active, the others as inactive; ? = inconclusive; . = no result given.

SMILES	DRD3 agonist	PI4K2A block	LDHA inh	PI5P4K alpha inh	DRD3 antagonist
COc1ccc(-c2cc(=O)n3[nH]c(C)nc3n2)cc1OC	.	.	8	.	.
COc1cccc(NC(=O)CSc2nc3ccc(NC(=O)c4ccc(F)cc4)cc3s2)c1	.	.	1	.	.
CC1(C)c2ccccc2N2CC(=O)N[C@@]21/C=C/C=C/c1ccccc1	3	0	-4	5	-4
C#CCOCCOCCOCCNc1nc(N2CCOCC2)nc(N2CCN(C(=O)CCCCCCCCCCNC(=O)[C@@H](CCSC)n3cc(CCO)nn3)CC2)n1	-12	-9	0	-3	13
O=C(/C(=C/c1ccc(Cl)cc1)c1nc2ccccc2[nH]1)c1ccccc1	-6	-5	-20	-2	-75*
C[C@@H]1CCC2[C@](C)(COC=O)[C@@H](OC=O)CC[C@]2(C)[C@@]12CCC1(COC(=O)C1)O2 (stereo not given in full)	.	.	-8	.	.
COc1ccc(Cc2c(O)nc(SC)n(C(C)=O)c2=O)cc1	-4	-2	-4	-75*	?
Cc1cc2c(c(SCC(N)=O)n1)C(=O)OC2	5	-2	-6	-3	-7
CCCCN(CCCC)S(=O)(=O)c1ccc(C(=O)Nc2nnc(COC)o2)cc1	-1	4	-1	-2	-93*
Cc1ccc2cccc(OCC(=O)Nc3ccc4c(c3)OCO4)c2n1	4	0	-6	-6	-2
N#Cc1ccc(OCCN2CCc3ccccc3C2)cc1	2	3	-16	2	-79*
Cc1ccc(NC(=O)C2CC3CCC2C3)cc1 (stereo not given)	.	-3	.	.	.
COc1ccc(CNC(=O)c2ccc3c(c2)NC(=O)CCS3)cn1	.	.	-5	.	.
Cc1ccc(-c2c(C(F)(F)F)nn3c(NCc4ccccn4)cc(C)nc23)cc1	.	.	4	.	.
O=C(CSc1ccc(-c2ccco2)nn1)c1cccc([N+](=O)[O-])c1	6	-29	0	-64*	15
COc1ccc(S(=O)(=O)NCc2ccc(C(=O)NCCN(C)Cc3ccccc3)cc2)cc1	-18	0	-3	1	-62*
O=C1CC(=O)OC(c2ccc([N+](=O)[O-])cc2)O1	-10	7	0	1	-87*
NC(=O)[C@H](Cc1cc2ccccc2s1)NC(=O)[C@@H]1CC2(CC(c3cccc(NC(=O)[C@@H]4CCC(=O)N4)c3)=NO2)CN1C(=O)/C=C/c1c(F)cccc1Cl (stereo not given in full)	34*	-3	-2	-24	9
COC(=O)c1sc(N2C(=O)C(O)=C(C(=O)c3ccc(C)o3)C2c2ccc([N+](=O)[O-])cc2)nc1C (stereo not given)	1	0	2	-83*	-25
O=C(Nc1ccc2nc(-c3cccs3)c(-c3cccs3)nc2c1)N1CCCCC1	.	.	5	.	.
COc1ccc(N[C@@H]2CCN3C(=O)c4ccccc4[C@@H]3C[C@H]2O)cc1	9	0	6	1	29
OC(CNCC1COc2ccccc2O1)COCc1cccs1 (stereo not given)	-30	18	-19	.	-71*
CCCSc1nsc(NC(=O)C(c2ccccc2)c2ccccc2)n1	-9	24	-1	3	-71*
COc1ccc(-c2cnc3c(NC(C)=O)cc(-c4ccc(C(=O)NC5CC5)cc4)cn23)cc1OC	36*	-6	0	-16	226
Cc1cccc(C)c1NC(=O)CSc1nnnn1-c1ccc(C(=O)O)cc1	2	-9	-9	4	-79*
SMILES	DRD3 agonist	PI4K2A block	LDHA inh	PI5P4K alpha inh	DRD3 antagonist
O=C(CN1C(=O)CSc2ccc(S(=O)(=O)N3CCOCC3)cc21)NCCCN1CCOCC1	-15	21	-8	0	-6
CC(C)(CNC(=O)Cc1n[nH]c(=O)c2ccccc12)c1ccc(Br)cc1	.	.	-3	.	.
C[C@@H](C(=O)Nc1ccc2ccccc2c1)[C@@H]1C[C@@]1(C)[C@@H](NC(=O)c1cnccn1)c1ccccc1	-11	-6	4	-7	-75*
CC(=O)Nc1ccc(Sc2ncccc2C(=O)Nc2cc(Cl)cc(Cl)c2)cn1	-33	3	-7	.	-52*
CC(=O)NC(O)C(O)NC(C)=O (stereo not given)	.	.	1	.	.
Cc1ccccc1C(=O)NC1CCN(C(C)C)CC1	.	.	0	.	.
Oc1ccc(-c2nc3ncccn3c2Nc2ccc3c(c2)OCO3)cc1	-1	-7	6	-14	-55*
ClN=C1C=CC=CC1=NCl	0	?	5	-77*	-22
COc1ccc(C2N(c3cc(Cl)ccc3OC)C(=O)C3CCCN32)cc1 (stereo not given)	-11	-2	-4	2	-7
Cc1cc(F)ccc1-c1cc(C(=O)Nc2ccccc2)[nH]n1	-12	-10	-2	-3	-85*
O=C1CCCCC1Sc1nccn1-c1ccccc1 (stereo not given)	.	.	0	.	.
CC(CCN1CCN(c2ccccc2)CC1)c1ccccc1 (stereo not given)	-13	-5	0	-3	-102*
O=C(CN1CCCc2ccc(F)cc21)Nc1cccc2nsnc12	.	.	21	.	.
Cc1cccc(OCC(=O)NNC(=O)CCN2CCN(c3ccccc3)CC2)c1C	-9	-5	-4	4	-83*
Oc1ccc(/C=N/Nc2ccc(Cl)nn2)c(O)c1O	6	-7	4	-71*	23
COc1ccccc1OC(=O)c1cc2ccccc2oc1=O	4	4	-2	0	-5
CCOc1ccc(C2CCCN2Cc2coc(-c3ccc(OC)cc3)n2)cc1 (stereo not given)	.	.	-1	.	.
N=C1/C(=C\c2coc3ccc(O)cc3c2=O)C(=O)N=C2SC=CN12	12	-3	22	-69*	4
COc1ccc(C(=O)[C@H]2[C@H]3C(=O)N(c4ccccc4)C(=O)[C@H]3C3C=CC=NN32)cc1 (stereo not given in full)	68*	-17	4	-16	-11
Cc1nc(NC(=O)c2ccccc2)sc1-c1csc(Nc2cccc(Br)c2)n1	.	.	-9	.	.
COC(=O)c1[nH]c2ccc(C)cc2c1NC(=O)Oc1ccccc1	-1	-1	5	-2	-6
CCCN1CCc2c(sc(NC(=O)Cc3ccc(F)cc3)c2C(N)=O)C1	-19	-8	-6	-2	-59*
O=[N+]([O-])c1ccc(Cl)c(/C=N/n2c(COc3ccccc3)n[nH]c2=S)c1	-32	-10	-4	7	-58*
CCC(=O)Nc1cc(NC(=O)CSc2ncc(-c3ccc(F)cc3)n2Cc2ccco2)ccc1C	1	5	-5	-9	-60*
CC[C@@H](C)[C@@H](C(=O)N1CCN(C(=O)OC(C)(C)C)CC1)n1cc(CCCCNC(=O)OC(C)(C)C)nn1	53*	-1	-4	-3	142
CCC(NC(=O)c1cccc(COC)c1)c1ccccc1OC(F)F (stereo not given)	.	.	-5	.	.
COc1ccccc1NC(C)c1nc(-c2ccco2)no1 (stereo not given)	.	.	-1	.	.
CC1=NS(=O)(=O)NC(C)=C1CCC(=O)Nc1ccc2c(c1)CCC2	.	.	-5	.	.
CC(C)N1CCc2c(sc(NC(=O)C(C)(C)C)c2-c2nc3ccccc3s2)C1	.	.	8	.	.
Cn1c(C(=O)NCCCN2CCN(c3ccc(F)cc3)CC2)cc2c(=O)n(C)c3ccccc3c21	-14	1	-2	1	-84*
